As usually defined, the inhibition is the change of the read-out against control, counted positive when it falls.

Test [1] addresses Platelet-derived growth factor receptor beta (Homo sapiens) (UniProt P09619). To be noted: at 1 µM.
The target in test [2] is Tyrosine-protein kinase FRK (Homo sapiens) (UniProt P42685). The settings on record: at 0.1 µM.
Test [3] shares this target. The settings on record: at 1 µM.
In test [4] the target is Protein-tyrosine kinase 2-beta (Homo sapiens) (UniProt Q14289). To be noted: at 0.1 µM.
Test [5] shares this target. The settings on record: at 1 µM.
The target in test [6] is Proto-oncogene tyrosine-protein kinase receptor Ret (Homo sapiens) (UniProt P07949). The settings on record: at 0.1 µM.
The target is the same in test [7]. To be noted: at 1 µM.
Test [8] concerns Proto-oncogene tyrosine-protein kinase receptor Ret (Homo sapiens), P07949 [V804L]. To be noted: at 0.1 µM.
Test [9] has the same test system. The settings on record: at 1 µM.
In test [10] the test system is Proto-oncogene tyrosine-protein kinase receptor Ret (Homo sapiens), P07949 [Y791F]. To be noted: at 0.1 µM.
Chain of Proto-oncogene tyrosine-protein kinase receptor Ret (Homo sapiens), P07949 [Y791F] (P07949 whole entry Y791F): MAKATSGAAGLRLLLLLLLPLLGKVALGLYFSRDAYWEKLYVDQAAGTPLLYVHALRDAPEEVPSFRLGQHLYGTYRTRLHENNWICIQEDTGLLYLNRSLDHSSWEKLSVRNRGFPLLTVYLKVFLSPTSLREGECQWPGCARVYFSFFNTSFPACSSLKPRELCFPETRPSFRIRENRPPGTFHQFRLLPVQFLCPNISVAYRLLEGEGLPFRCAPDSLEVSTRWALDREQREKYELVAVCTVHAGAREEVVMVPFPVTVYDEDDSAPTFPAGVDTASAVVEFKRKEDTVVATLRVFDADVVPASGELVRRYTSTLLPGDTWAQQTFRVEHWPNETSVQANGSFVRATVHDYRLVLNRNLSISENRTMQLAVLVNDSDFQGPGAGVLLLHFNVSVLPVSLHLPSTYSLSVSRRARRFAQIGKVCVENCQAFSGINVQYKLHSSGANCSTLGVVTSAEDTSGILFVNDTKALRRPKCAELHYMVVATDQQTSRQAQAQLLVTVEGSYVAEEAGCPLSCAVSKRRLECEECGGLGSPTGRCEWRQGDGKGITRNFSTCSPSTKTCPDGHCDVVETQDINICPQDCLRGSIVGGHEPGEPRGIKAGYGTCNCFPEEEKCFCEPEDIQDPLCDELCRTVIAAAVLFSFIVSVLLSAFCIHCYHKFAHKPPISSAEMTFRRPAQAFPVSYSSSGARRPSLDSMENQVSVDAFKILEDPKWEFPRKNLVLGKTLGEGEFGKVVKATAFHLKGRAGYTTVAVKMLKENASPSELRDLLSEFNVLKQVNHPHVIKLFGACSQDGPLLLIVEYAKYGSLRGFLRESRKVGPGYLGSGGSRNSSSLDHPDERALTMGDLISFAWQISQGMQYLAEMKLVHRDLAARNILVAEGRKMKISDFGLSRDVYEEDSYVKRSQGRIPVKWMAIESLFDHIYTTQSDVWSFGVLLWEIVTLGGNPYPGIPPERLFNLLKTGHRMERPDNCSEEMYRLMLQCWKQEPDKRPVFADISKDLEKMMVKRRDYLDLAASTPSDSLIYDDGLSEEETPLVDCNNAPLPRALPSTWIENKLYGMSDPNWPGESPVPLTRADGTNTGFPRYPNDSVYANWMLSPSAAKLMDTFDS

Chain of Protein-tyrosine kinase 2-beta (Homo sapiens) (Q14289 whole entry, looked up): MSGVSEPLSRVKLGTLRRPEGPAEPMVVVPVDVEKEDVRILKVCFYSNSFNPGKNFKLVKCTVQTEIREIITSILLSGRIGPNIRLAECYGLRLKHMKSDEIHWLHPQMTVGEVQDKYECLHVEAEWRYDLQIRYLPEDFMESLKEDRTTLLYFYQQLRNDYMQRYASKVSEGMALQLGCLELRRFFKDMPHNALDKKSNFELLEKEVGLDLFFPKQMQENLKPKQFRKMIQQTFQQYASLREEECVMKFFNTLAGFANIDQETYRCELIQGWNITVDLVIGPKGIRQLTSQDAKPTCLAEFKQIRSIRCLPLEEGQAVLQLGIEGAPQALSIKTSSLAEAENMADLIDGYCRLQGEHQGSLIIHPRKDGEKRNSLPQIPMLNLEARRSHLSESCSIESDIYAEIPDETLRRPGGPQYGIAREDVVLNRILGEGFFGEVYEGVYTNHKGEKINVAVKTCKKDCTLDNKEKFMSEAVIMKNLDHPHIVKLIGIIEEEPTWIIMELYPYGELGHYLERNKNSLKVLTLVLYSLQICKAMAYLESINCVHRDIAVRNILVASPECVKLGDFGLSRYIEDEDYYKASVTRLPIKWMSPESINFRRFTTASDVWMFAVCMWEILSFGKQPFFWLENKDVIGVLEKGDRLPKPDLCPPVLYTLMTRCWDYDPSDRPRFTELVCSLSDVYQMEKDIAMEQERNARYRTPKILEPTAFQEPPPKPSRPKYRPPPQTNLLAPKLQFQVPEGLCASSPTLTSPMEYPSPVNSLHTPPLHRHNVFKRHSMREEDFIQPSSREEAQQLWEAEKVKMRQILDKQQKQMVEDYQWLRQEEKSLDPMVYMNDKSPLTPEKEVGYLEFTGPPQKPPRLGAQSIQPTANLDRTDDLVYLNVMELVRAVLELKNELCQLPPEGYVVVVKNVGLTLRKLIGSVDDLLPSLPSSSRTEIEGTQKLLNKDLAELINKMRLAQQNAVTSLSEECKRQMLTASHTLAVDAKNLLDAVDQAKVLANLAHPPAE
Chain of Platelet-derived growth factor receptor beta (Homo sapiens) (P09619 whole entry): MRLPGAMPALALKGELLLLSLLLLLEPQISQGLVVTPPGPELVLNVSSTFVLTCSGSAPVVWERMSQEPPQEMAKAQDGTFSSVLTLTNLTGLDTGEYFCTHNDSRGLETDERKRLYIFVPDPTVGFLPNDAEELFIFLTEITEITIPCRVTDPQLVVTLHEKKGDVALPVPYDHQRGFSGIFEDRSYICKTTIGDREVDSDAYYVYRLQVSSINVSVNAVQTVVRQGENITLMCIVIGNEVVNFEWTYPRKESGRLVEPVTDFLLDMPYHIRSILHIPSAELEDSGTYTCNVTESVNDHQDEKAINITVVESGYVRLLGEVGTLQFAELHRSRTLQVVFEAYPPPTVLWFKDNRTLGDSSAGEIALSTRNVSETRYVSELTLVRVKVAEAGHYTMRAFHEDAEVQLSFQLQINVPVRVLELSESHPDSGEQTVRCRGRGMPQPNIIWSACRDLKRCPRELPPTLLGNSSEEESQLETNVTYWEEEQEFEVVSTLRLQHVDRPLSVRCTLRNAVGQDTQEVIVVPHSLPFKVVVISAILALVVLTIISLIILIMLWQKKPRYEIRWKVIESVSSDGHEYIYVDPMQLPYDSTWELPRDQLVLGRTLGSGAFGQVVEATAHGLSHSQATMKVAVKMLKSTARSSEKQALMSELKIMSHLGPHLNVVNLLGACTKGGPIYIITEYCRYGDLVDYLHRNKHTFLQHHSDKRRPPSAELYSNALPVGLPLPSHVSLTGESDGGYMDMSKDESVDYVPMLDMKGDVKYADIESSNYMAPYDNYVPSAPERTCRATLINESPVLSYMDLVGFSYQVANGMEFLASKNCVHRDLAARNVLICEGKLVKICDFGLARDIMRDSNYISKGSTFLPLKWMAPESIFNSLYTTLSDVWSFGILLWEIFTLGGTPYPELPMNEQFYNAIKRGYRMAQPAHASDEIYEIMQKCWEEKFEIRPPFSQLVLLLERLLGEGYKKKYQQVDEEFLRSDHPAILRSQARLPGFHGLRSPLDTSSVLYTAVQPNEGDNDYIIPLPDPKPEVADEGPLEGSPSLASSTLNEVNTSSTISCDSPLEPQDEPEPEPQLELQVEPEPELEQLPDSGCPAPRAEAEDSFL
Chain of Proto-oncogene tyrosine-protein kinase receptor Ret (Homo sapiens), P07949 [V804L] (P07949 whole entry V804L): as the sequence (P07949 whole entry Y791F) above, with F791Y, V804L counted along it
Chain of Proto-oncogene tyrosine-protein kinase receptor Ret (Homo sapiens) (P07949 whole entry): as the sequence (P07949 whole entry Y791F) above, with F791Y counted along it
Chain of Tyrosine-protein kinase FRK (Homo sapiens) (P42685 whole entry): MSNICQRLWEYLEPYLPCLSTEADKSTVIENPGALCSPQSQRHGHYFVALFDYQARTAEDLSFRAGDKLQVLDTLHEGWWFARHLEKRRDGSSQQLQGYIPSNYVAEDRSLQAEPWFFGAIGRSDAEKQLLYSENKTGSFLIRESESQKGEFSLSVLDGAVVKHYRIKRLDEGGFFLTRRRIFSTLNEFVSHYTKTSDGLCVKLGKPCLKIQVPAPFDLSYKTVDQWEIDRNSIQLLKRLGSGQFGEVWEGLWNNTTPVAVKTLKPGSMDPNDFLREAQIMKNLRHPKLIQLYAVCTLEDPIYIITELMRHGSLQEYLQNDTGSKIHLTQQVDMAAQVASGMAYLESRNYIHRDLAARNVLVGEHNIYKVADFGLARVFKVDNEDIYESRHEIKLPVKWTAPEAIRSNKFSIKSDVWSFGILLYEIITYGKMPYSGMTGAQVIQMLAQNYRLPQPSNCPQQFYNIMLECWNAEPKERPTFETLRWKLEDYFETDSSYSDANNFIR

In the case of `C[C@@H](Oc1cc(-n2cnc3ccc(OC4CCN(C)CC4)cc32)sc1C(N)=O)c1ccccc1Cl`, the inhibition worked out at 70.8% in test [1]; 3.35% in [2]; 3.66% in test [3]; 4.13% in [4]; 11.7% in test [5]; 3.19% in test [6]. In addition, the inhibition turned out to be 16.5% in [7], 2.32% in test [8], 15.8% in test [9] and 6.79% in test [10].

As for `Nc1nccc(-c2c(-c3ccc(F)cc3)ncn2C2CCC(O)CC2)n1` (configuration not stated), the inhibition in test [1] is 30.3%; in test [2] it was -0.89%; in [3], 5.08%; in test [4], -2.8%; in [5], 2.44%; in test [6] it was 3.09%. The inhibition in test [7] is 19.3%; in [8], 0.11%; in test [9] it was 5.11%; in test [10], 3.7%.

As for `CCc1nccc2c1nc(-c1nonc1N)n2CC`, the inhibition in test [1] is 14%; in test [2], 0.24%; in test [3], -0.39%; in test [4], 3.87%; in [5], 0.03%; in [6], 0.76%. Further, the inhibition in [7] amounted to 9.96%; in test [8], 4.16%; in test [9], 1.71%; in [10], 3.64%.

Take `Cc1ccc(NC(=O)c2ccoc2)cc1-c1ccc(C(=O)NCC2CC2)cc1`: the inhibition in test [1] is -0.8%; in test [2], 0.1%; in [3], 2.51%; in test [4], 0.3%; in [5] it was -0.07%; in [6] it was 5.24%. The inhibition in test [7] amounted to 0.04%; in test [8], 1.71%; in [9], 2.38%; in test [10] it was 1.45%.

On to `COc1ccc2cc(-c3c(-c4ccncc4)nc(-c4ccc(S(C)(=O)=O)cc4C)n3C)ccc2c1`, for which the inhibition in test [1] came to 13.2%; in [2], 3.55%; in [3], 2.3%; in [4], 12.8%; in test [5], 12.4%; in test [6] it was 4.93%. The inhibition is 22.2% in test [7], 2.68% in test [8], 4.41% in test [9] and 3.67% in test [10].

`Cc1ccc(C(=O)NC(C)C)cc1-c1ccc(C(=O)NCC2CC2)cc1`: the inhibition in test [1] is 2.4%; in [2], 0.01%; in test [3], -0.89%; in [4], -7.76%; in test [6] it was 2.09%; in test [7], 0.64%. Moreover, the inhibition in test [8] is -0.26%; in test [9] it was -0.17%; in test [10], -0.71%.

In the case of `Cc1ccc(C(=O)NC2CCC2)cc1-c1ccc(C(=O)NCC2CC2)cc1`, the inhibition in test [1] was determined as 4.37%; in test [2], 1.45%; in [3], 0.56%; in [4], 4.2%; in [5] it was 4.27%; in [6], 7.54%. Moreover, the inhibition was 8.34% in test [7], 4.17% in test [8], -0.01% in [9] and 2.44% in test [10].

Take `COc1ccc(-c2ccc3c(NC(=O)C4CC4)n[nH]c3n2)cc1`: the inhibition was 5.91% in test [1]; 0.53% in [2]; -0.31% in test [3]; 0.18% in test [4]; 6.52% in test [5]; 0.65% in test [6]. Further, the inhibition in test [7] is 1.93%; in test [8] it was 6.95%; in test [9], 9.13%; in test [10] it was 0.39%.

`NC(=O)Cc1ccccc1Oc1nccc(-c2c(-c3ccc(F)cc3)ncn2C2CCNCC2)n1`: the inhibition turned out to be 5.76% in test [1]; 1.11% in test [2]; 3.64% in test [3]; 5.56% in test [4]; 3.38% in test [5]; 5.79% in [6]. Moreover, the inhibition is 3.25% in test [7], 2.51% in [8], 0.95% in [9] and 3.81% in [10].

Regarding `FC(F)(F)c1cccc(Nc2nccc(-c3cnn4nc(-c5ccccc5)ccc34)n2)c1`, the inhibition in test [1] is 37.1%; in test [2], 1.24%; in [3], 0.8%; in [4], -1%; in test [5], 7.77%; in test [6], 0.18%. Besides, the inhibition in test [7] amounted to 2.88%; in test [8], 3.76%; in test [9], 4.5%; in test [10], 3.91%.

Turning to `C[C@@H](Oc1cc(-n2cnc3ccc(OCC4CCN(C)CC4)cc32)sc1C(N)=O)c1ccccc1Cl`, the inhibition in test [1] was 84.7%; in test [2], 3.53%; in [3], 3.93%; in test [4] it was 5.71%; in test [5] it was 13.7%; in test [6], 6.25%. The inhibition in test [7] is 18.2%; in test [8] it was 5.76%; in test [9], 16.7%; in test [10], 8.22%.

Regarding `O=C(Nc1n[nH]c2nc(-c3ccc(O)cc3)c(Br)cc12)C1CC1`, the inhibition in [1] came out at 41.3%; in [2], 14.7%; in [3], 2.41%; in test [4], 9.91%; in test [5], 18.5%; in [6], 11.8%. The inhibition in test [7] amounted to 28.1%; in [8], 5.98%; in test [9], 21%; in test [10] it was 12.1%.

Regarding `NC(=O)c1ccc(Oc2nccc(-c3c(-c4ccc(F)cc4)ncn3C3CCNCC3)n2)cc1`, the inhibition is 6.41% in [1]; 2.8% in test [2]; 4.67% in test [3]; -0.03% in [4]; 10.9% in test [5]; 1.55% in test [6]. Also, the inhibition in test [7] is 2.99%; in [8], 2.2%; in test [9] it was 5.79%; in test [10], 3.11%.

Regarding `Fc1ccc(-c2ncn(C3CCNCC3)c2-c2ccnc(Oc3ccc4c(c3)OCO4)n2)cc1`, the inhibition in [1] turned out to be 12.7%; in [2], 3.01%; in [3] it was 4.4%; in test [4], 7%; in [5], 9.57%; in [6], 3.97%. Besides, the inhibition in test [7] was determined as 6.88%; in test [8], 9.21%; in [9], 12.4%; in test [10], 14.5%.

On to `COc1cc2ncn(-c3cc(OCc4ccccc4C(F)(F)F)c(C(C)=O)s3)c2cc1OC`, for which the inhibition in test [1] amounted to 21.5%; in test [2], 0.97%; in [3], 2.94%; in test [6], 4.62%; in test [7], 5.58%; in test [8], 5.33%. In addition, the inhibition in [9] came out at 9.72%; in [10] it was 7.72%.

With `O=C(Nc1n[nH]c2cc(-c3cc(F)ccc3F)ccc12)C1CC1`, the inhibition in [1] came out at 14.1%; in test [2], 2.44%; in test [3], 0.71%; in test [4] it was 9.57%; in test [5] it was 10.3%; in test [6], 6.14%. In addition, the inhibition came to 10.3% in [7], 3.33% in test [8], 2.9% in [9] and 7.68% in test [10].

As to `NCc1ccc(-n2c(-c3nonc3N)nc3cnccc32)cc1`, the inhibition in test [1] was 37.3%; in [2] it was 1.83%; in [3], 1.83%; in test [4], 11.2%; in [5], 9.24%; in test [6], 5.69%. Also, the inhibition in [7] amounted to 7.7%; in test [8], 7.22%; in test [9], 9.65%; in test [10] it was 7.37%.

Values taken from ChEMBL document CHEMBL1961873, “Compounds: GSK PKIS; Assays: Nanosyn kinase panel” (2012).
